ALDH1A1 block – qHTS Assay for Inhibitors of Aldehyde Dehydrogenase 1 (ALDH1A1). Purified ALDH1A1, NADH fluorescence, propionaldehyde substrate. actives 7.3% (n = 220,000). Aldehyde dehydrogenase 1A1 (Homo sapiens), P00352. Potency, µM (top dose mostly 75.3 µM), inactives show at the top dose activity, negative = inhibition, most hits filed as inhibitors;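 also: potency is read from the fitted curve at half-maximal effect; plate controls were no enzyme wells and a reference inhibitor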
12-hLO inh – qHTS Assay for Inhibitors of 12-hLO (12-human lipoxygenase). purified 12-hLO, xylenol orange hydroperoxide absorbance. Potency, µM (top dose mostly 57.1 µM), for inactives: at the top dose activity change, negative = inhibition, actives largely listed as inhibitors. actives 0.12% (n = 150,000); active = well fitted curve in the direction sought with a large enough effect; inconclusive = small, poorly fitted or top-dose-only effect, or another doubt; inactive = no such curve, though single readings can be large; an effect the other way counts as inactive or inconclusive; also: potency is read from the fitted curve at half-maximal effect; nearly all actives have a fitted effect of over 55% in size
Target sequence (P18054 whole entry, looked up): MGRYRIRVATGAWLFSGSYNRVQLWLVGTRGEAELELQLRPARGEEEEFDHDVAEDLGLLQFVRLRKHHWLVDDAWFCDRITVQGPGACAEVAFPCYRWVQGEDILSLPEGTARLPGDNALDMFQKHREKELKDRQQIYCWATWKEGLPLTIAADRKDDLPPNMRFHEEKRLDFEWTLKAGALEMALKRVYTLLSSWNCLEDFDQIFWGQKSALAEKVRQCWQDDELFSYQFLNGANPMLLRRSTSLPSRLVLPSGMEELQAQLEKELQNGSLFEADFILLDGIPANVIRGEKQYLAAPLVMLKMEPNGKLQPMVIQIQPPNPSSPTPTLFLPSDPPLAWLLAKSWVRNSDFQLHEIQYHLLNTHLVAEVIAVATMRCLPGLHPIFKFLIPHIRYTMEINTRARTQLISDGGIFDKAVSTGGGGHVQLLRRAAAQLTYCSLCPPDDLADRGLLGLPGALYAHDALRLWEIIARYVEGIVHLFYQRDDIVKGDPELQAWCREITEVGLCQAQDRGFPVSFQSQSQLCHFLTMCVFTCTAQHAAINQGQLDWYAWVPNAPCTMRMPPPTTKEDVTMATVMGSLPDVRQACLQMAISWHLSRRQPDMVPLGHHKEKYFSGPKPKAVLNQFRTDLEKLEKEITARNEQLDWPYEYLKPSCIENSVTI
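Hydroperoxide formation by human 12-lipoxygenase from 40 uM arachidonic acid was followed colorimetrically via ferric-xylenol orange complex, using the 573/405 nm absorbance ratio. Enzyme concentration was 150 nM, with 30 min reaction at room temperature.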
PNC assembly inh – High Content Assay for Compounds that inhibit the Assembly of the Perinucleolar Compartment. activity change (PNC), negative = inhibition, % at 10 µM. actives 3.1% (n = 140,000). PC3M PTB-GFP, PNC prevalence imaging, 16 h; stronger effect = lower value;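 active = readout at or below -70, meaning at least 70% loss of cells showing the perinucleolar compartment, a nuclear body marking cancer cells; inconclusive = readout between -30 and a set limit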;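 also: plate controls were DMSO wells for no effect and camptothecin positive control wells for full effect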
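Read-out is percentage of cells bearing a perinucleolar compartment, from automated 20x imaging of fixed, Hoechst-stained PC3M PTB-GFP cells. Cells were seeded 4 h, then exposed 16 h to compound (23 nl of library stock) in duplicate plates.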
IMPase inh – qHTS Assay for Identifying the Cell-Membrane Permeable IMPase Inhibitors; CHO-M1 cells, IP1 accumulation, HTRF TR-FRET ratio; AID 901, 2007; Inositol monophosphatase 1 (Rattus norvegicus), P97697; 120,000 tested, under 10 active; inhibition (IP1 accumulation), % at 46.1 µM; active = well fitted curve in the direction sought with a large enough effect in the signal ratio, not every such curve was filed as active; inconclusive = small, poorly fitted or top-dose-only effect, or a change in a side signal; inactive = no such curve, though single readings can be large or run the other way; the % refers to the signal ratio;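 also: cells stimulated with carbachol in lithium chloride buffer; plate controls were DMSO basal wells for no effect and reference inhibitor wells for full effect; higher means more IMPase inhibition seen as more IP1 and lower FRET ratio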
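Carbachol-driven Gq signalling in CHO-M1 cells (2000/well) generates IP1. Compounds that block IMPase raise IP1 and so reduce the FRET signal from Eu-anti-IP1 and d2-IP1 after a 10 min room-temperature lysis.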
HPGD block – qHTS Assay for Inhibitors of HPGD (15-Hydroxyprostaglandin Dehydrogenase); 15-hydroxyprostaglandin dehydrogenase [NAD(+)] (Homo sapiens), P15428; purified HPGD, NADH fluorescence kinetic, PGE2 substrate; Potency, µM, without a hit: top-dose activity change, negative = inhibition, usual class: inhibitors; actives 4.3% (n = 150,000); AID 894, 2007; also: potency is read from the fitted curve at half-maximal effect
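20 nM HPGD preincubated 15 min at room temperature with compound in 50 mM Tris-HCl pH 8, 0.01% Tween 20. Started with 1 mM NAD+ and 30 uM prostaglandin E2; NADH fluorescence (360/450 nm) read 5 times over 30-s intervals, last minus first.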
IMPase Li inh – qHTS Assay for Identifying the Cell-Membrane Permeable IMPase Inhibitors: Potentiation with Lithium; CHO-M1 cells, IP1 TR-FRET (IP-One), carbachol + lithium; actives 0.35% (n = 210,000); Potency, µM (doses to about 59.4 µM), without a hit: top-dose activity, negative = IMPase inhibition, actives largely listed as inhibitors; AID 1457, 2008; active = well fitted curve in the direction sought with a large enough effect; inconclusive = small, poorly fitted or top-dose-only effect, or another doubt; inactive = no such curve, though single readings can be large; an effect the other way counts as inactive or inconclusive;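 also: IP1 builds up when IMPase is blocked and the TR-FRET signal falls; potency is read from the fitted curve at half-maximal effect; plate controls were basal vehicle for no effect and high inhibitor control for full effect; nearly all actives have a fitted effect of over 50% in size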
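Lithium-sensitised IP1 accumulation assay; M1-expressing CHO cells treated 30 min at 37C with compound. Competitive antibody detection by time-resolved FRET followed a 10 min room-temperature lysis step.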
* marks the source's active call; other numbers are inactive results; u = inconclusive; x = no result shown; ! = repeats disagree; [ ] = remark or other dose. An excerpt weighted towards active compounds, which were near 11% of everything screened. Unless noted, calls follow the shape of the dose curve; as a rule, active = well fitted inhibition curve with a large enough effect (not every such curve was filed as active); inconclusive = small, poorly fitted or top-dose-only effect, or another doubt; inactive = no such curve, though single readings can be large or run the other way. Unless noted, % is scaled to controls: 0 for no effect and ±100 for the full control effect.

SMILES | ALDH1A1 block | 12-hLO inh | PNC assembly inh | IMPase inh | HPGD block | IMPase Li inh
CCC1C(=O)OC[C@H]1Cc1cncn1C (some centres undefined) | 4% | -4% | x | x | -5% | 30%
COc1ccc2c(c1)CC1(CN2C)C(=O)NC(=O)N(c2ccc(C)cc2)C1=O (centres undefined) | u | -12% | -22 | 5 | -18% | 46%[38.3 µM]
COCCn1c(SCc2ccccc2Cl)nc2c1c(=O)[nH]c(=O)n2C | 14µM* | -5% | -9 | 11 | u | 4%[38.3 µM]
C[C@]12C/C(=C/O)C(=O)C[C@@H]1CC[C@@H]1[C@@H]2CC[C@@]2(C)[C@H]1CC[C@]2(C)O | 0.071µM* | -3% | x | x | -6% | -6%
COc1cc(/C=C2\C(=O)NC(=O)N(c3ccccc3)C2=O)cc(OC)c1O | u | -5% | 18 | u | 32µM* | 17%[38.3 µM]
Cc1cc(C)cc(N2C(=O)NC(=O)/C(=C/c3cccn3-c3ccc(Cl)cc3)C2=O)c1 | 9% | -3% | 10 | 1 | 4µM* | 26%
COc1ccc(N2C(=O)NC(=O)/C(=C/c3cccc(OC(=O)c4cccs4)c3)C2=O)cc1Cl | u | -19% | u | x | 32µM* | -3%
CN(C)[C@@H]1C(=O)C(C(N)=O)=C(O)[C@]2(O)C(=O)C3=C(O)c4c(O)ccc(Cl)c4[C@](C)(O)[C@H]3C[C@@H]12 | 2%[20.9 µM] | -6%[25.6 µM] | x | -10[20.6 µM] | -4% | -3%
CCCC/C(=N\O)c1c[nH]c2ccccc12 | 4% | -4% | -81* | -4 | -6% | 13%[38.3 µM]
COc1ccc(CCNCc2ccc(OC)c(OC)c2OC)cc1 | u | 0% | -13 | 12 | -5% | 25%[38.3 µM]
O=C(O)/C=C\c1ccc[c]([Sb](=[O])([OH])[OH])c1 | x | -4%[11.4 µM] | x | x | x | x
COc1ccc(-c2cc(C(F)(F)F)n3nc(C(=O)N4CCC5(CC4)OCCO5)cc3n2)cc1OC | 10µM* | -7% | -2 | -1 | 13µM* | -20%[38.3 µM]
O=c1c2ccccc2nc(CNCc2ccco2)n1-c1ccc(F)cc1 | 0% | 1% | -83* | x | -5% | 6%
O=c1[nH]c(=O)n(Cc2ccc(F)cc2)c(O)c1C=NCCCN1CCOCC1 | 3% | 1% | 20 | 0 | -7% | 26%[38.3 µM]
Cc1ccc2c(c1)CC1(CN2C)C(=O)NC(=O)N(CCC2=CCCCC2)C1=O (centres undefined) | 3.5µM* | -12% | 36 | 13 | x | x
NC(N)=NCCN=C(N)N | -8%[13.5 µM] | 1%[11.4 µM] | x | x | -4% | -2%
COc1ccc(NC(=O)N2CCC3(CC2)OCCO3)cc1 | 10% | x | x | x | x | 5%
Oc1c(Br)c(Br)c(Br)c(Br)c1Br | u | -9% | x | x | 10µM* | 6%
COc1cc(/C=N/NC(=O)CN2CCCCC2)ccc1OCc1ccccc1 | 22µM* | 6% | 7 | x | -23% | 17%
CC1=[N+]([O-])C2(N)CCc3nonc3C2(O)C1 (centres undefined) | 7.1µM* | -4% | 25 | 0 | -10% | 7%[38.3 µM]
COc1cccc(CNC(=O)CSc2ccc(-c3ccco3)nn2)c1 | 13µM* | x | x | x | x | -15%
O=c1[nH]c(=O)n([C@H]2C[C@H](O)[C@H](CO)O2)cc1/C=C\Br | x | -4% | x | u | x | x
NC(Cc1ccc(N(CCCl)CCCl)cc1)C(=O)O (centres undefined) | 32µM* | -7% | x | x | 3% | 10%
O=C(Cc1ccccc1)N1CCN(CC2CC=CCC2)CC1 (centres undefined) | 13µM* | -5% | 4 | 6 | -8% | 36%[38.3 µM]
COC(=O)c1c(C)ccc2c(O)c3c(cc12)C(=O)c1c2c(cc(O)c1C3=O)[C@@]1(C)O[C@@](C)(O2)[C@@H](O)[C@H](N(C)C)[C@H]1O | u | -4%[11.4 µM] | x | x | u | 12%
SMILES | ALDH1A1 block | 12-hLO inh | PNC assembly inh | IMPase inh | HPGD block | IMPase Li inh
CCN(CC)C(=O)C(C(=O)c1cccc([N+](=O)[O-])c1)n1cc(Cl)ccc1=O (centres undefined) | 18µM* | x | x | x | x | 4%
O=C(c1ccc2c(c1)ncn2C1CCCCC1)N1CCC2(CC1)OCCO2 | -2% | 0% | 56 | -8 | 7.9µM* | -10%[38.3 µM]
O=C1NC(=O)N(c2ccc(Cl)cc2)C(=O)/C1=C\c1ccc(Sc2nc3ccccc3[nH]2)o1 | u | -28% | 18 | x | 10µM* | -14%
CCOP(=O)(NC(C)C)Oc1ccc(SC)c(C)c1 (centres undefined) | u | -9% | x | x | 5.6µM* | 34%
Cc1ccccc1N1C(=O)NC(=O)/C(=C\c2cnn(-c3ccccc3)c2)C1=O | 18µM* | -9% | -13 | x | 10µM* | 5%
COc1ccc(C=O)cc1OC | 11µM* | -6% | x | x | -14% | 15%
CN1[C@H](CC(=O)c2ccccc2)CCC[C@H]1C[C@H](O)c1ccccc1 | 9% | -2% | x | 11 | -7% | 28%
CCCCC/C=C\C/C=C\C/C=C\C/C=C\CCCC(=O)OCCN | u | 4%[0.00818 µM] | x | x | -13% | 8%
CCC1CN2CCC1CC2C(Oc1cc2ccccc2c2ccccc12)c1ccnc2ccc(O)cc12 (centres undefined) | -3%[13.5 µM] | x | x | x | x | x
COc1ccc(Nc2ncc(C(=O)N3CCC4(CC3)OCCO4)c3ccccc23)cc1 | -10% | 2% | u | 6 | 22µM* | 33%[38.3 µM]
CCCCC(CC)COC(=O)c1ccc(C(=O)OCC(CC)CCCC)c(C(=O)OCC(CC)CCCC)c1 (centres undefined) | u | -2% | x | x | -6% | 3%
CCC1/C=C/C=CCC(C)C(O)[C@@](C)(O)C(=O)C(C)C(O)C(C)C(=O)C(C)C(O)C(C)C=CC(=O)O[C@H]2C(C)C(CC1)O[C@]1(CCC(C)C(CC(C)O)O1)C2C (some centres undefined) | 13% | -7% | x | x | -21% | -5%
CN1CCN(c2ccc3nc(-c4ccc5nc(-c6ccc(O)cc6)[nH]c5c4)[nH]c3c2)CC1 | u | 12%[11.4 µM] | x | x | u | -4%
O=C(O)CNC(=O)c1ccc([As](=O)(O)O)cc1 | 4%[13.5 µM] | 2%[11.4 µM] | x | x | -5% | 1%
NS(=O)(=O)C[C-]1C=C[CH]([Sb-]([Cl])([Cl])([Cl])([Cl])[Cl])C=C1.c1ccncc1 (centres undefined) | 3.5µM* | 2%[11.4 µM] | x | x | -10% | -5%
C=CCSc1nnc(NC(=O)c2ccc(Cl)nc2)s1 | u | -1% | -24 | -9 | 28µM* | 17%[38.3 µM]
CC(=O)C1CCC2C3CCC4=CC(=O)CC[C@@]4(C)C3CC[C@]12C (some centres undefined) | u | -4% | x | x | -2% | 29%
CC1=C2C(=CO[C@H](C)[C@H]2C)C(=O)C(C(=O)O)=C1O | -2% | x | x | x | -6% | 14%
O=c1[nH]c(=O)n(Cc2ccccc2)c(O)c1C=NCCN1CCOCC1 | u | 6% | u | 7 | 32µM* | -6%[38.3 µM]
CC(=O)OC1=CC2=CC[C@H]3[C@H]4CCC(=O)[C@@]4(C)CC(=O)[C@]3(S)[C@]2(C)CC1 | 4.5µM* | -6%[11.4 µM] | x | x | -4% | 9%
C=C(C)CCl | 2% | 2% | x | x | -10% | -13%
COc1ccc(CCNCc2ccncc2)cc1 | 22µM* | -8% | -3 | 3 | 4% | 37%[38.3 µM]
CCN(CC)c1ccc(NC(=O)c2cccc(C)c2)cc1S(=O)(=O)Nc1ccccc1OC | 14µM* | 0% | u | x | 13µM* | 4%
CCCN(CCC)C1Cc2cc(OC)c(OC)cc2C1 | 22µM*! | -3% | x | 12 | -17% | 18%
c1c[nH]cn1 | u | -3% | x | x | -8% | -16%

Screening results (PubChem)
